Measurements reported in PMC7819943, “Rice protein-binding microarrays: a tool to detect cis-acting elements near promoter regions in rice”.
Whole data set: some 35,000 sequences, median “fluorescence intensity (a.u.)” near 10,000, cut for the highest 2% near 52,000. Many of the other results were omitted from the sample, so the highest values are more common in it than they were.

target: T1, OsWOX13 (Oryza sativa, UniProt Q5QMM3 1-267); assay: protein-binding microarray (RPBM); PBS, 2% BSA, 51.3 ng/ul salmon testes DNA, 50 uM zinc acetate, 200 nM TF, 25 C, 1 h; high values mean tight binding; details: protein: recombinant; tags: N-terminal polyhistidine and DsRed monomer fusion (pET32a); label: CyDye5-dUTP incorporated in the synthesized complementary strand; 3' TTTTT single-stranded linker to array surface; dsDNA, one strand shown
T1 sequence: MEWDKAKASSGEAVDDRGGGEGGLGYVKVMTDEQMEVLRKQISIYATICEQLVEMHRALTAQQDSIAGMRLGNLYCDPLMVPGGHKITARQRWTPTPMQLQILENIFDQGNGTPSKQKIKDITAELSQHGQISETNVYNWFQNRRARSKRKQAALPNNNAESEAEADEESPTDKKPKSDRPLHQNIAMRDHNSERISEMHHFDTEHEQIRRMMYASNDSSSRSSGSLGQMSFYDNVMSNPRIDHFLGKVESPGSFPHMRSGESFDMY
Outline: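 Binding signal is reported as fluorescence intensity per feature (arbitrary units) from an Axon 4000B scanner. Incubation used 200 nM of each Ni–NTA-purified, N-terminally polyhistidine- and DsRed-fused transcription factor from E. coli BL21-CodonPlus on a double-stranded custom Agilent array for 1 h at 25 °C, with 50 µM zinc acetate in the buffer, followed by washing.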

Row | Sequence | binding signal
1 | AGTTGACAGTTCCAATTAATCGTTCATGCGACCCAATTGACGGAGTCACCTAGTGCAG | 21500 fluorescence intensity (a.u.)
2 | TGATGGATTAATATATGATTAATTAAGTATTAGCTTAAACCGGAGTCACCTAGTGCAG | 13200 fluorescence intensity (a.u.)
3 | CTAAACACGTTGATGGGCCTGAATGGAGGAAGCCCATCGACGGAGTCACCTAGTGCAG | 3790 fluorescence intensity (a.u.)
4 | TACGCCTGATTGGATCCCCACCCCTATCTCCACTGACTGTCGGAGTCACCTAGTGCAG | 34100 fluorescence intensity (a.u.)
5 | CCTGATTGGTTGTATTGCTTGAAGTAGACTATTGAGATTGCGGAGTCACCTAGTGCAG | 60200 fluorescence intensity (a.u.)
6 | ACACATGATTTGCATGCCAACCTTATTTCTCCTTCACTTTCGGAGTCACCTAGTGCAG | 16500 fluorescence intensity (a.u.)
7 | GTTAATTTTGTCGAGTTAATTGGATCTTTGCTTTGATGGGCGGAGTCACCTAGTGCAG | 57600 fluorescence intensity (a.u.)
8 | ATCTATCTATCTATCTATCTATCTATCTATCTATCTATCTCGGAGTCACCTAGTGCAG | 20600 fluorescence intensity (a.u.)
9 | ATACTAATTACTTAATTAGTGACCAGTGATCACTTGTGTGCGGAGTCACCTAGTGCAG | 45800 fluorescence intensity (a.u.)
10 | AACAGCTGATGAGTGATGATTGACAGACATCACACGCGGACGGAGTCACCTAGTGCAG | 57600 fluorescence intensity (a.u.)
11 | TAGCCAATCTAATAGCTCATTCATATAATAATTACATACTCGGAGTCACCTAGTGCAG | 4410 fluorescence intensity (a.u.)
12 | ATTAATTAATTAGTCGGCCAACCTAGCTGTTGACTGGGAACGGAGTCACCTAGTGCAG | 55900 fluorescence intensity (a.u.)
13 | GGGTGCTGAAATTGATATACGATCAATTGTTGTCGGTGATCGGAGTCACCTAGTGCAG | 14000 fluorescence intensity (a.u.)
14 | CTTAATTAATAGGGTATTAATAACCTCCCTAAAGTCATTGCGGAGTCACCTAGTGCAG | 60200 fluorescence intensity (a.u.)
15 | TTGCTAAATTGTTGTCTTGGTTGATATTTTAGATTTCTTGCGGAGTCACCTAGTGCAG | 10000 fluorescence intensity (a.u.)
16 | CCGGTCTCCAAATCTTTATTAATTGCTTCCTCAAAACCCCCGGAGTCACCTAGTGCAG | 3980 fluorescence intensity (a.u.)
17 | GTACAATTTTCATAATTTGCATAAATCGAAAAGAAAAGTGCGGAGTCACCTAGTGCAG | 12400 fluorescence intensity (a.u.)
18 | AGCAAATTTAAATTTGATAGTATAGAATTGGTTCTGAGGTCGGAGTCACCTAGTGCAG | 52400 fluorescence intensity (a.u.)
19 | TTTTGATTTGCCACATTTGCAGTGGCATGGATCCAATTAACGGAGTCACCTAGTGCAG | 15000 fluorescence intensity (a.u.)
20 | TTGAGCACTAATTAATCATTAGGTGGCCTAATCAACAGCTCGGAGTCACCTAGTGCAG | 22000 fluorescence intensity (a.u.)
21 | GCCCTACACAATTTAATTACGTTGACACTGGCCGGTCTTACGGAGTCACCTAGTGCAG | 7560 fluorescence intensity (a.u.)

Row | Sequence | binding signal
22 | CTCGCCATCTTCGCCGTCCTTGCTTTCTTATATAAATTTTCGGAGTCACCTAGTGCAG | 4080 fluorescence intensity (a.u.)
23 | CATTAAGAGTGATTGAATCTTGTTCTAAACATTAACTTTTCGGAGTCACCTAGTGCAG | 26300 fluorescence intensity (a.u.)
24 | TGTGACATTTCCAATCACTAATTGATCAATTGCACAACAACGGAGTCACCTAGTGCAG | 38100 fluorescence intensity (a.u.)
25 | ACTTAATTATTGTTATGATTCATTCATGCATAAAGCGGTGCGGAGTCACCTAGTGCAG | 55700 fluorescence intensity (a.u.)
26 | TAGTTTGTGATTGATTTGTCGACATCTGGAGGCGTCATGCCGGAGTCACCTAGTGCAG | 58400 fluorescence intensity (a.u.)
27 | TGCTTTTCATGTTTATTGATTTAGGCGCACCTGTTCTGTTCGGAGTCACCTAGTGCAG | 3190 fluorescence intensity (a.u.)
28 | ATAGATAGATAGATAATAGATAGATAGAAGATAGATAGATCGGAGTCACCTAGTGCAG | 44600 fluorescence intensity (a.u.)
29 | AATACTTGCAAATTAGCTAACTAGTTCTCCTAATTGAGCCCGGAGTCACCTAGTGCAG | 9350 fluorescence intensity (a.u.)
30 | GCCAACCTTATAGCTAATTATTATATATATTGACTTTAAGCGGAGTCACCTAGTGCAG | 4860 fluorescence intensity (a.u.)
31 | TCCCCTCTGATTAATTAATTAATTAATTAATTAGCTAAAACGGAGTCACCTAGTGCAG | 65500 fluorescence intensity (a.u.)
32 | GAGATCACATTAACTAATTGATTAACTAATTACTTCATCCCGGAGTCACCTAGTGCAG | 29600 fluorescence intensity (a.u.)
33 | TGCTCAATCACACACACACACGCGTGTAATATTAAGATTTCGGAGTCACCTAGTGCAG | 10500 fluorescence intensity (a.u.)
34 | CTGATTGGTTAGTAAGAGAATGTTGGTGGTGAAGTTGTTACGGAGTCACCTAGTGCAG | 29900 fluorescence intensity (a.u.)
35 | AAAATTAAATGCGATCAATCAGAGCCGTCCATATCTCTGCCGGAGTCACCTAGTGCAG | 33400 fluorescence intensity (a.u.)
36 | ACATTTGTGATTTTCCTAGGTAATGGTGAGATTTTATAGGCGGAGTCACCTAGTGCAG | 3220 fluorescence intensity (a.u.)
37 | ATAGATAGATTTCTCCATAAGTAATTACATTGTAGGTAGGCGGAGTCACCTAGTGCAG | 28500 fluorescence intensity (a.u.)
38 | AATTAAATTAGAGTATTCAGTTTGTATATAGTACATTTGTCGGAGTCACCTAGTGCAG | 14000 fluorescence intensity (a.u.)
39 | GATGAAGATTGATATTACCTGCGGCCGCCGGCGCCGCTGTCGGAGTCACCTAGTGCAG | 7110 fluorescence intensity (a.u.)
40 | TCCACAATTTGCTAATCATATTTCTGTTGATAATGATAATCGGAGTCACCTAGTGCAG | 7820 fluorescence intensity (a.u.)
41 | GCAAATTGAATTAATTCGTGTGATATTTGTTCTGCACCGGCGGAGTCACCTAGTGCAG | 59500 fluorescence intensity (a.u.)
42 | GGACAGATTAACTATCACTTAATTTCAGGTTTCCATGTATCGGAGTCACCTAGTGCAG | 22700 fluorescence intensity (a.u.)
